Source: PubChem BioAssay (National Center for Advancing Translational Sciences (NCATS))
TDP1 cell noCPT: qHTS for Inhibitors of human tyrosyl-DNA phosphodiesterase 1 (TDP1): qHTS in cells in absence of CPT; DT40 Tdp1-/- hTDP1 cells, no CPT, ATP luminescence, 48 h; Potency, µM (top dose mostly 46.2 µM), without a hit: at the top dose activity change, negative = growth inhibition, most hits filed as inhibitors; 420,000 tested, 15% active; further: potency means the concentration at half of the fitted maximal effect; nearly all actives have a fitted effect of over 55% in size
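Cells were dispensed at 400 per well, compounds added by pin tool, plates incubated ≥48 hr at 37 °C, then CellTiter-Glo added for 30 min at room temperature before luminescence reading. Line: DT40 Tdp1-/- complemented with hTDP1; camptothecin omitted.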
TDP1 inh: inhibitors of human tyrosyl-DNA phosphodiesterase TDP1; recombinant TDP1, AlphaScreen DNA substrate cleavage; 350,000 tested, 0.28% active; Q9NUW8; Potency, µM (doses to about 130 µM), inactives show at the top dose activity change, negative = inhibition, hits mostly inhibitors; further: potency means the concentration at half of the fitted maximal effect; nearly all actives have a fitted effect of over 40% in size
Target sequence (Q9NUW8 whole entry, looked up): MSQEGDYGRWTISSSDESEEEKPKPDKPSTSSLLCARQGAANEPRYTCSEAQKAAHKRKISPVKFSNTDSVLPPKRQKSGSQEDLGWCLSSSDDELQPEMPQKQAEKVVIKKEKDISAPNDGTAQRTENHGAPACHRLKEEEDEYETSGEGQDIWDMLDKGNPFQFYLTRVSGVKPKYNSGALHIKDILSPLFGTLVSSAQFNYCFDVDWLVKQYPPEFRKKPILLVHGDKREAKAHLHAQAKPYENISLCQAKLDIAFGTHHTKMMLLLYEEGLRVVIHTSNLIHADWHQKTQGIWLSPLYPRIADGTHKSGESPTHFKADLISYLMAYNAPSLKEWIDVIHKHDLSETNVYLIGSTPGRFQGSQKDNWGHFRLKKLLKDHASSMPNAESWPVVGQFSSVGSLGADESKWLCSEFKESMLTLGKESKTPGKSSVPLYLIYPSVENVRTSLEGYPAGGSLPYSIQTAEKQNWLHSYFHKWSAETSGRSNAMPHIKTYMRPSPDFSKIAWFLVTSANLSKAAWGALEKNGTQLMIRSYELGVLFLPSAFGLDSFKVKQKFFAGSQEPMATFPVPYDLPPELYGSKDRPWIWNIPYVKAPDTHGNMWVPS
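E. coli-derived human Tdp1, 1 nM final. Cpd preinc 15 min RT; substrate 15 nM final, 5 min RT; AS bead mix 10 ug/ml final, 10 min RT. Signal loss = tyrosine-FITC cleavage. No-enzyme wells = max signal.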
IL1B secr inh: inflammasome signaling inhibition, IL-1 beta readout. THP-1 LPS/ATP IL-1B secretion, AlphaLISA, 16 h; active compounds read low. activity change, % at 57.5 µM. 360,000 tested, 4.7% active; in the data active means activity change below about -50%; inconclusive means mostly about -30% to -49%
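THP-1 cells pretreated 1 hr with compounds (up to 57.5 uM final), then stimulated with LPS (250 ng/mL final) plus ATP (1.25 mM final); secreted IL-1B measured by AlphaLISA after 16 hr, decreased signal indicating inhibition.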
Giardia killer: kills Giardia lamblia | activity change, % at 7.66 µM, hits read low | AID 540267 | 340,000 tested, 0.15% active | Giardia lamblia trophozoite viability; in the data active means activity change below about -80%; inconclusive means between about -30% and that limit;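 further: parasites exposed to compound for two days anaerobically before the ATP read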
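Luminescence from cellular ATP indicates surviving trophozoites (100 cells/well) following 48 hrs anaerobic compound treatment at 37 deg C; signal develops 15-30 min at room temperature.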
DT40 TDP1 CPT: growth inhibition of DT40 Tdp1-/-;hTDP1 cells with camptothecin (screen for TDP1 inhibitors). chicken DT40 Tdp1-/-;hTDP1 cells + 20 nM CPT, ATP luminescence, 48 h. Potency, µM (top dose mostly 46.2 µM), inactives show at the top dose activity change, negative = growth inhibition, most hits filed as inhibitors. 420,000 tested, 12% active. AID 686979; further: potency means the concentration at half of the fitted maximal effect; nearly all actives have a fitted effect of over 55% in size
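Cell growth measured by CellTiter-Glo luminescence after a minimum 48 h, 37 C compound exposure with 20 nM CPT in Tdp1-knockout DT40 cells stably expressing hTDP1, seeded 400/well; qHTS titration format.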
ELG1 DNA repair: inhibitors of ELG1-dependent DNA repair in HEK293T cells | HEK293T ELG1-luciferase reporter, luminescence, 16 h; DNA damage induced by 5-fluorouridine | Potency, µM (highest dose often 46.1 µM), for inactives: top-dose activity change, negative = inhibition, actives largely listed as inhibitors | 330,000 tested, 2.3% active; further: potency means the concentration at half of the fitted maximal effect; nearly all actives have a fitted effect of over 55% in size
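DMSO vehicle served as the neutral condition. Each well held 2,000 cells given 5-fluorouridine plus compound; after 16 hr at 37 °C/5% CO2, ONE-Glo was added and luciferase measured 30 min later.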
Numbers without * were called inactive; i = inactive; ? = inconclusive; nt = no result shown; [ ] = remark or other dose. This is a sample that favours compounds with a hit; in the whole collection about 19% have one here. Unless noted, the call rests on the fitted dose curve; in most records, active means well fitted curve in the direction sought with a large enough effect; inconclusive means small, poorly fitted or top-dose-only effect, or another doubt; inactive means no such curve, though single readings can be large; an effect the other way counts as inactive or inconclusive. On the % scale 0 is the no-effect control and ±100 the full control effect.

SMILES | TDP1 cell noCPT | TDP1 inh | IL1B secr inh | Giardia killer | DT40 TDP1 CPT | ELG1 DNA repair
Cc1ccc(S(=O)(=O)N2C[C@H]3n4c(=O)ccc(=O)n4C[C@H](OC(=O)Nc4cccs4)[C@@]3(O)C2)cc1 | ? | nt | -79* | nt | ? | nt
O=C(NCCc1ccccc1F)C1CC(=O)N(c2cccc(C(F)(F)F)c2)C1 (stereo unspecified) | -25% | nt | -2 | -15 | -18% | nt
O=C(CCOc1ccccc1)Nc1ccc(Cl)c(S(=O)(=O)N2CCOCC2)c1 | ? | -2% | -72* | -7 | ? | -19%
CCC(=O)N1CCc2cc(S(=O)(=O)N(C)c3cccc(C)c3)ccc21 | ? | 0% | nt | nt | ? | nt
COc1cccc(CNC(=O)CN2C(=O)N(c3cccc(Cl)c3)S(=O)(=O)c3ccccc32)c1OC | -25% | 5% | nt | nt | ? | nt
N#Cc1ccccc1S(=O)(=O)N1CCN(c2nc(-c3ccccc3)nc3ccccc23)CC1 | 11µM* | 1% | 4 | 1 | 16µM* | nt
Cc1nc2nc(C(F)(F)F)[nH]c2nc1C | 6% | nt | 17 | nt | 0% | nt
COc1ccc(CN(C(=O)c2oc3ccc(F)cc3c2C)C2CCS(=O)(=O)C2)cc1 (stereo unspecified) | ? | 4%[56.1 µM] | i | 13 | ? | ?
COc1ccc(Nc2cc(C(=O)NC3CCC(C)CC3)c3ccccc3n2)cc1OC (stereo unspecified) | ? | 2% | nt | nt | ? | nt
CN(C)/C=N/C1=C(C#N)C(c2cccs2)c2ccc3ccccc3c2O1 (stereo unspecified) | 4.1µM* | 5% | 85 | 12 | 4.1µM* | ?
CC[C@H](C)[C@@H]1NC(=O)c2cc([N+](=O)[O-])cc(I)c2SC[C@@H](C(N)=O)NC(=O)[C@H](CCCCN)NC1=O | ? | -5% | -2 | -14 | -9% | 1%
CC(C)OCCCn1c(=O)c2ccccc2n2c(-c3ccc(F)c(F)c3)nnc12 | ? | 11% | nt | nt | ? | nt
Cc1ccsc1CN(C(=O)c1oc2ccc(F)cc2c1C)C1CCS(=O)(=O)C1 (stereo unspecified) | 7.3µM* | 10% | nt | nt | 12µM* | nt
Cc1nc2c(OCCOc3ccc(F)cc3)cccn2c1N(C)C(=O)CCC1CCCC1 | 15µM* | nt | -23 | nt | ? | nt
COc1cc(Nc2ncc3c(n2)CCN(Cc2ccc(OC(C)C)c(OC)c2)C3)cc(OC)c1 | 13µM* | 11% | nt | nt | 16µM* | nt
Cc1cc(NC(=O)CCS(=O)(=O)c2cc(Br)cc3c2N(C(=O)C2CC2)CC3)ccc1Br | -18% | 0% | nt | nt | -12% | nt
Cc1ccc(CNC(=O)CCCN2C(=O)c3cccnc3Oc3ccc(Cl)cc32)cc1 | ? | 4% | nt | nt | ? | nt
COc1ccccc1NC(=O)COc1ccc(-c2nn(C)c(=O)c3ccccc23)cc1 | 7.3µM* | 4% | -8 | -10 | 13µM* | 16µM*
Cc1ccc(CN2C[C@H](Sc3ccccn3)C[C@H]2C(=O)Nc2ccc3sc(C)nc3c2)cc1 | -13% | nt | nt | nt | 3%[9.04 µM] | nt
COc1cccc(CNC(=O)c2ccc(NC(=O)C3=CSCCO3)cc2)c1 | -16% | 3% | -12 | 4 | ? | ?
Cc1nc2ccc(NC(=O)c3ccc(S(=O)(=O)N(C)c4ccccc4)cc3)cc2s1 | 23µM* | 3% | -62* | -2 | ? | ?
Cn1cnc([N+](=O)[O-])c1Sc1nc(N)nc2c1ncn2Cc1ccccc1 | ? | nt | -101* | 15 | ? | nt
CC(=O)c1c(C)[nH]c(C(=O)CSc2nnc(-c3ccco3)o2)c1C | 15µM* | 8% | -23 | 2 | ? | ?
CCc1nc2ccc(C(=O)NCCNC(C)=O)cn2c1N(C)Cc1ccc(OC)cc1 | -10% | nt | -6 | nt | -7% | nt
CC1CCCN(Cc2cn3c(-c4cccc(Br)c4)nnc3s2)C1 (stereo unspecified) | ? | 5% | nt | nt | 23µM* | nt
CCN(CC)S(=O)(=O)c1ccc(N2CCOCC2)c(NC(=O)c2cc3ccccc3oc2=O)c1 | 16µM* | 5% | -11 | 16 | ? | 5.2µM*
COc1ccccc1Cn1c(=O)oc2ccc(C)cc21 | -14% | nt | 11 | 20 | -9% | -8%
CCOC(=O)c1cc(CC)sc1NC(=O)c1ccc(N2CCOCC2)c([N+](=O)[O-])c1 | -14% | 4% | ? | 11 | 0% | 3%
